Assay outcomes as filed in PubChem.
KB-3-1 cytotox: KB-3-1 parental cell cytotoxicity; KB-3-1 viability, CellTiter-Glo ATP luminescence, 72 h; Potency, µM (doses to about 46.1 µM), hits mostly cytotoxic; 400,000 tested, 1.4% active; also: nearly all actives have a fitted effect of over 60% in size
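Using CellTiter-Glo luminescence, growth of non-resistant KB-3-1 adenocarcinoma cells is assessed 72 h after pin-tool compound addition at 37 °C. Normalized responses across the concentration series yield fitted curves.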
DT40 TDP1 no CPT: qHTS for Inhibitors of human tyrosyl-DNA phosphodiesterase 1 (TDP1): qHTS in cells in absence of CPT | DT40 Tdp1-/- hTDP1 cells, no CPT, ATP luminescence, 48 h | Potency, µM (doses to about 46.2 µM), hits mostly inhibitors | 420,000 tested, 15% active | AID 686978, 2013; also: nearly all actives have a fitted effect of over 55% in size
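DT40 Tdp1-/-;hTDP1 cells, no CPT (DMSO vehicle only), 400 cells/well; compounds pin-transferred; ≥48 hr, 37 °C; CellTiter-Glo 30 min RT dark, luminescence read.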
HT1080 IDH1KD tx: HT-1080 IDH1 knockdown cell toxicity (counter line); HT-1080 IDH1 knockdown viability, ATP luminescence, 48 h; Potency, µM (titrated, usually from 46.1 µM), most hits filed as cytotoxic; 360,000 tested, 2% active; AID 686971
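HT-1080-IDH1KD cells (IDH1 knocked down), 750/well in RPMI with 5% FBS, treated with compound 48 h at 37 degrees C. Viability by CellTiter-Glo luminescence, normalised to DMSO and no-cell wells; concentration-response curves classed.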
TDP1 cell CPT: growth inhibition of DT40 Tdp1-/-;hTDP1 cells with camptothecin (screen for TDP1 inhibitors); AID 686979; Potency, µM (series often up to 46.2 µM), hits mostly inhibitors; 420,000 tested, 12% active; chicken DT40 Tdp1-/-;hTDP1 cells + 20 nM CPT, ATP luminescence, 48 h; also: nearly all actives have a fitted effect of over 55% in size
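Chicken DT40 Tdp1-/- cells complemented with human TDP1, 400 cells/well, exposed to compounds plus 20 nM camptothecin for at least 48 h at 37 C; viability read as ATP content by CellTiter-Glo luminescence.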
HT1080-NT tox: kills 2HG-producing HT-1080-NT fibrosarcoma cells. Potency, µM (doses to about 46.1 µM), hits mostly cytotoxic. 360,000 tested, 1.6% active. AID 686970. HT-1080-NT fibrosarcoma viability, CellTiter-Glo ATP luminescence, 48 h;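 also: NT is the 2HG producing partner of a matched IDH1 knockdown line; nearly all actives have a fitted effect of over 55% in size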
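A 48-hour cytotoxicity screen used HT-1080-NT cells plated 2 hours before compound delivery. ATP-based CellTiter-Glo luminescence measured viability, normalized to DMSO and no-cell controls.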
KB-V1 MDR tox: kills drug-selected multidrug resistant KB-V1 cells; KB-V1 MDR cells viability, CellTiter-Glo, 72 h; Potency, µM (series often up to 46.1 µM), actives largely listed as cytotoxic; 400,000 tested, 3.4% active; also: nearly all actives have a fitted effect of over 60% in size
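Readout: CellTiter-Glo luminescence, 10 min after addition. Cells: KB-V1 MDR subline, 72 h at 37 degrees C with compound. Analysis: corrected, normalized data fitted to concentration-effect curves.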
Hits are given with their value; 0 = inactive; ? = inconclusive; - = not tested or not shown. Compounds with a hit are over-represented: about 19% of the library has one in this group of screens. Calls follow the shape of the dose curve; as a rule, active = well fitted curve in the direction sought with a large enough effect; inconclusive = small, poorly fitted or top-dose-only effect, or another doubt; inactive = no such curve, though single readings can be large; an effect the other way counts as inactive or inconclusive.

SMILES | KB-3-1 cytotox | DT40 TDP1 no CPT | HT1080 IDH1KD tx | TDP1 cell CPT | HT1080-NT tox | KB-V1 MDR tox
COc1ccccc1-c1cc(C(=O)NC(C)c2ccccc2)no1 (configuration not stated) | 0 | 0 | ? | ? | 0 | 21µM
CCCCN1C(=O)C(NC(C)=O)c2cc(Br)ccc21 (configuration not stated) | 0 | 21µM | 0 | ? | 0 | ?
Cc1cnc(-n2ncc(C(=O)N(CCO)C(C)C)c2-c2cccs2)nc1-c1ccc(F)cc1 | - | ? | - | 0 | - | -
COc1cc(CN2CCc3nnc(C(NS(C)(=O)=O)C(C)C)n3CC2)ccc1F (configuration not stated) | - | 0 | - | 0 | - | -
COC(=O)c1sccc1S(=O)(=O)N(CC(=O)NCc1ccc(C)cc1)c1ccc(C)c(C)c1 | 0 | 0 | - | ? | - | 0
CCn1cc(S(=O)(=O)c2cc(C)cc(C)c2)c(=O)c2cc(F)c(N3CCC(C)CC3)cc21 | - | ? | - | 0 | - | -
CC(Oc1ccc(Cl)cc1)C(=O)NNC(=S)NC(=O)c1ccco1 (configuration not stated) | ? | 16µM | ? | ? | ? | 0
Cc1cc(C)n2nc(SCc3c(F)cccc3Cl)nc2n1 | 0 | 26µM | 0 | ? | 0 | ?
CCC[N+](CC#Cc1ccccc1)(CCC)CC(=O)OC | 0 | 0 | 0 | ? | 0 | ?
COCCN(Cc1cc2cc3c(cc2nc1Cl)OCO3)C(=O)Nc1ccc(OC)cc1 | ? | 10.3µM | 0 | ? | 0 | ?
COc1cc2c(cc1OC)-c1nnc(-c3cccs3)n1C(C)(C)C2 | 0 | ? | 0 | ? | 0 | 0
O=C(NCCCN1CCN(c2cccc(Cl)c2)CC1)c1sc2ncccc2c1-n1cccc1 | - | 23µM | - | ? | - | -
CC1(C(=O)NS(=O)(=O)c2ccc(C#N)cc2)CCN1C(=O)C1(c2ccc(Cl)cc2)CCC1 (configuration not stated) | 0 | 0 | 0 | 18µM | 0 | 0
Cc1[nH]n(-c2ccccc2)c(=O)c1C(=O)c1ccc([N+](=O)[O-])cc1 | 0 | ? | 0 | ? | 0 | ?
Cc1ccc(S(=O)(=O)N(C)CC(=O)N2CC(C)OC(C)C2)cc1 (configuration not stated) | 0 | 0 | 0 | 0 | 0 | 0
O=C(CSc1nc(-c2ccccc2)c(-c2ccccc2)[nH]1)NCCN1C(=O)CSC1=O | 3.7µM | 15µM | 6.5µM | 13µM | 4.6µM | ?
CC(=O)c1cn(CC(=O)Nc2ccccc2C)c2ccccc12 | 0 | 6.5µM | 0 | 8.2µM | 0 | ?
CCC(C)NC(=O)c1ccc2nc(-c3ccco3)c(-c3ccco3)nc2c1 (configuration not stated) | 0 | 13µM | - | 16µM | - | 0
Cc1ccc(CCNC(=O)CCCn2nc(C)c3c(C)n(-c4ccccc4)nc3c2=O)cc1 | 0 | 20.6µM | - | 20.6µM | - | 0
CC(NC(=O)COC(=O)c1cc(=O)c2ccccc2o1)c1ccccc1 (configuration not stated) | 0 | 0 | 0 | 0 | 0 | 0
O=C(CCCCCBr)N1CCC(CC2CC(c3ccc(Cl)cc3)=NO2)(C(=O)NCC2CCCCC2)CC1 (configuration not stated) | 0 | ? | 0 | 0 | 0 | ?
O=C(Cn1nc(CNc2ccc(Cl)cc2)[n+]2c1CCCCC2)c1ccccc1 | ? | 8.2µM | 0 | 5.2µM | 0 | ?
O=C(C1CCCN(c2ncnc3c2nc2n3CCCCC2)C1)N1CCCCC1 (configuration not stated) | 0 | ? | 0 | ? | 0 | 0
COC(=O)C1=NN(C(=O)c2ccc(C)cc2)C(O)(c2ccc(Cl)cc2)C1 (configuration not stated) | 0 | 0 | 0 | 0 | 0 | 0
CCC(=O)NC(=S)Nc1ccc(NC(=O)c2ccc(C)c([N+](=O)[O-])c2)cc1 | ? | 8.2µM | 0 | ? | 0 | 0
SMILES | KB-3-1 cytotox | DT40 TDP1 no CPT | HT1080 IDH1KD tx | TDP1 cell CPT | HT1080-NT tox | KB-V1 MDR tox
CCN(CC(=O)NCc1ccc(Cl)cc1)C(=O)CSc1ccc(Br)cc1 | - | ? | 0 | ? | 0 | -
CC1=C(C(=O)N2CCCCCC2)CC(CC(=O)NCc2cccs2)C(=O)N1CCC1=CCCCC1 (configuration not stated) | 0 | 23µM | 0 | 16µM | 0 | ?
O=S(=O)(c1ccc(F)cc1)N1CCN(CCOc2ccccc2)CC1 | 0 | 0 | 0 | 0 | 0 | 0
COc1ccc(CN2CCN(Cc3ccc4ccccc4c3)CC2)cc1OC | ? | 18.4µM | ? | ? | 0 | ?
COc1ccc(-c2[nH]ncc2C(=O)NCc2ccccc2OC)cc1 | - | 0 | - | 0 | - | -
CN(Cc1ccccc1)C(=O)c1[nH]c(C(F)(F)F)nc1-c1ccccc1 | 0 | 0 | 0 | 0 | 0 | 0
CCOc1ccc(CN2CCc3nc(N4CCN(c5ncccn5)CC4)ncc3C2)cc1OC | 0 | ? | - | 21µM | - | 0
CC1=CSC2=NS(=O)(=O)CCN12 | 0 | ? | 0 | ? | 0 | 0
Cc1ccc(CSc2ccc3nnc(-c4cccnc4)n3n2)cc1 | 0 | 4.11µM | 0 | 20.6µM | 0 | ?
C[C@@H](C(=O)NCc1ccccc1)[C@H]1C[C@]1(C)[C@H](NC(=O)OCc1ccccc1)c1ccccc1 | ? | ? | 0 | ? | 0 | ?
Cc1cc(C)cc(NC(=O)N2CCN(C(=O)c3nsc4ccccc34)CC2)c1 | 0 | ? | - | ? | - | 0
CCN(CC)S(=O)(=O)c1ccc2nc(CCl)[nH]c2c1 | 0 | ? | 0 | 25.9µM | 0 | 0
Clc1nnc(NC2CCCCC2)c(Cl)c1Cl | 0 | ? | 0 | 0 | 0 | 0
CCOC(=O)Cc1csc(NC(=O)c2ccc(Cl)nc2)n1 | 0 | 23µM | ? | ? | 0 | ?
COc1cc(NC(=O)C2CCCCC2)c(OC)cc1NC(=O)c1ccccc1 | 0 | 0 | 0 | 0 | 0 | 0
O=C(CN1C(=O)C2CCCCN2c2ccc(C(=O)N3CCCC3)cc21)NCc1cccc(Cl)c1 (configuration not stated) | 0 | 5.8µM | - | ? | - | 0
C[C@@H]1ON(C)[C@H]2C[C@H]3c4[nH]c5ccc(-c6ccc7c(c6)OCO7)cc5c4CCN3C[C@@H]12 | ? | 21µM | 0 | ? | ? | ?
O=C(CCCCCn1c(=O)[nH]c2ccccc2c1=O)NCCc1ccccc1 | 0 | 0.461µM | - | 0.291µM | - | 0
O=C(CCCc1ccncc1)c1ccccc1 | 0 | 0 | 0 | 0 | 0 | 0
COc1ccc(-c2cc(C(=O)OC(C)C(=O)Nc3c(C)n(C)n(-c4ccccc4)c3=O)c3ccccc3n2)cc1 (configuration not stated) | 0 | ? | 0 | 0 | 0 | 0
CC(=O)Nc1nonc1-c1nc2ccccc2n1N(C(C)=O)C(C)=O | ? | 0 | ? | 0 | 0 | ?
